# About 83,000 compounds went through this panel and 20% of them were active in at least one assay; those are over-represented in the sample as a whole.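 Results are percent growth after 48 hours of single-concentration exposure. 100 means growth as in untreated cells, lower positive values show inhibition; negative values down to -100 show cell death.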 Unmarked numbers belong to inactive results. Calls of active or inactive are those of the source. The calls were made as follows: active = growth percent below 10; inactive = the rest.
# What was measured:
# Assay in all cases: NCI-60 one-dose screen, 48 h (100 = growth as untreated, 0 = no growth, -100 = all killed)
# Settings in all cases: 10 µM unless noted
# HCT-15 colon = system: HCT-15 colon
# HT29 colon = system: HT29 colon
# SNB-75 CNS = system: SNB-75 CNS
# SNB-19 CNS = system: SNB-19 CNS
# U251 CNS = system: U251 CNS
# PC-3 prostate = system: PC-3 prostate
# SK-MEL-5 melanoma = system: SK-MEL-5 melanoma
# LOX IMVI melanoma = system: LOX IMVI melanoma
# SK-MEL-28 melanoma = system: SK-MEL-28 melanoma
# SK-MEL-2 melanoma = system: SK-MEL-2 melanoma
# EKVX NSCLC = system: EKVX NSCLC
# SN12C renal = system: SN12C renal
# UO-31 renal = system: UO-31 renal
# TK-10 renal = system: TK-10 renal
# ACHN renal = system: ACHN renal
# A498 renal = system: A498 renal
# CCRF-CEM leukemia = system: CCRF-CEM leukemia
# MOLT-4 leukemia = system: MOLT-4 leukemia
# CAKI-1 renal = system: CAKI-1 renal
Structure (SMILES),growth (HCT-15 colon),growth (HT29 colon),growth (SNB-75 CNS),growth (SNB-19 CNS),growth (U251 CNS),growth (PC-3 prostate),growth (SK-MEL-5 melanoma),growth (LOX IMVI melanoma),growth (SK-MEL-28 melanoma),growth (SK-MEL-2 melanoma),growth (EKVX NSCLC),growth (SN12C renal),growth (UO-31 renal),growth (TK-10 renal),growth (ACHN renal),growth (A498 renal),growth (CCRF-CEM leukemia),growth (MOLT-4 leukemia),growth (CAKI-1 renal)
CCCCC[C@H]1C/C=C2/C(=O)C=C[C@@H]2C/C=C\CCCC(=O)O[C@@H](CCCCC)C/C=C2/C(=O)C=C[C@@H]2C/C=C\CCCC(=O)O1,-54.5% (active),-77.9% (active),-80.8% (active),-83.4% (active),-94.3% (active),-71% (active),-97.4% (active),-87.1% (active),-81.9% (active),-60% (active),-68.3% (active),-65.7% (active),-97.1% (active),-83.4% (active),-93.4% (active),-84.8% (active),-3.81% (active),-15.8% (active),
Cc1cc(Cl)nc(N(CCNc2ccnc3cc(Cl)ccc23)Cc2ccco2)n1,35.7%,30.3%,81.5%,37.9%,17.9%,34.1%,42.9%,22.5%,3.02% (active),55.8%,63.6%,33.5%,-33.5% (active),64%,17.7%,70.2%,8.24% (active),6.36% (active),
NC(=O)NCC1CCCCC1,94.5%,102%,90.7%,115%,104%,104%,109%,94.1%,110%,105%,96.6%,106%,92.9%,95.5%,106%,104%,99.3%,91.9%,89.3%
O=C(CCCCCn1c2ccccc2c2c3c(c4c5ccccc5[nH]c4c21)C(=O)N(O)C3=O)N1CCOCC1,49.2%,0.235% (active),87%,47.3%,33.9%,26.5%,0.765% (active),-16.8% (active),,72.5%,77.7%,57.1%,29.6%,70.7%,29.4%,26.9%,5.19% (active),-14.9% (active),-22.9% (active)
Cn1cc(-c2csc(-c3cn(CCCN4CCCCC4)c4ccc(F)cc34)n2)c2cccnc21,77.5%,75.2%,77.2%,90.3%,85.2%,71.5%,-27.7% (active),85.4%,-78.9% (active),93.5%,77.3%,83.9%,,99.7%,83.7%,73.4%,-29.9% (active),70.4%,
O=C(NO)c1ccc(Cn2c(=O)n(CCc3ccc(O)cc3)c(=O)c3ccccc32)cc1,96.5%,92.2%,47.8%,44.1%,8.31% (active),38.7%,42.1%,22.4%,17.5%,74.5%,76.7%,79%,88.6%,84.7%,,45.7%,9.36% (active),15.9%,95.2%
CCN1CCN(c2nc(C)cc(N(CCCNc3ccnc4cc(Cl)ccc34)Cc3ccco3)n2)CC1,17.9%,11.4%,66.8%,73.1%,42.2%,53.9%,-37.8% (active),9.87% (active),-63.7% (active),75.1%,63.1%,50.6%,,108%,30.2%,78.1%,42%,43.5%,
COC(=O)[C@]12CC[C@@H](C)[C@H](C)[C@@H]1C1=CC[C@@H]3[C@@]4(C)C[C@@H](OC(C)=O)[C@H](O)[C@@](C)(COC(C)=O)[C@@H]4[C@H](O)C[C@@]3(C)[C@]1(C)CC2,-79.4% (active),-84.1% (active),-81.1% (active),-82.6% (active),-94.2% (active),-95.1% (active),-99.9% (active),-100% (active),-88.3% (active),-73.6% (active),-88.8% (active),-69.9% (active),,-86.5% (active),-91.9% (active),-94.4% (active),-54.3% (active),-34.3% (active),-88.2% (active)

# — PubChem BioAssay (NCI)
